The supplement of paper PMC11732987, “Enantioselective OTUD7B fragment discovery through chemoproteomics screening and high-throughput optimisation” (Communications Chemistry, 2025)

Assays:
Assay in all cases: log2 ratio of Biotin-Ahx-Ub-VS probe labelling (fragment/DMSO); higher = less target engagement (more negative = stronger competition), active = hit call of the paper (q ≤ 0.05, log2 ratio ≤ -1)
Conditions in all cases: compound concentration: 200 uM; treatment time: 3 h
USP34 = USP34 (UniProt Q70CQ2)
Method in brief: (§1)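 Each value is an average log2 ratio of fragment to vehicle, tested by unpaired t-test. The underlying Spectronaut label-free quantities were global-median-normalised, and only proteins with ≥2 unique peptides were included. Triplicate HEK293T lysate samples (495 µg) were exposed to fragment at 200 µM or vehicle for 3 h, then to Biotin-Ahx-Ub-VS at 0.5 µM final for 1 h, before NeutrAvidin enrichment of labelled DUBs, LysC and trypsin digestion, and diaPASEF LC-MS/MS.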

USP36 = target: T1, USP36 (UniProt Q9P275)
T1 sequence (whole entry): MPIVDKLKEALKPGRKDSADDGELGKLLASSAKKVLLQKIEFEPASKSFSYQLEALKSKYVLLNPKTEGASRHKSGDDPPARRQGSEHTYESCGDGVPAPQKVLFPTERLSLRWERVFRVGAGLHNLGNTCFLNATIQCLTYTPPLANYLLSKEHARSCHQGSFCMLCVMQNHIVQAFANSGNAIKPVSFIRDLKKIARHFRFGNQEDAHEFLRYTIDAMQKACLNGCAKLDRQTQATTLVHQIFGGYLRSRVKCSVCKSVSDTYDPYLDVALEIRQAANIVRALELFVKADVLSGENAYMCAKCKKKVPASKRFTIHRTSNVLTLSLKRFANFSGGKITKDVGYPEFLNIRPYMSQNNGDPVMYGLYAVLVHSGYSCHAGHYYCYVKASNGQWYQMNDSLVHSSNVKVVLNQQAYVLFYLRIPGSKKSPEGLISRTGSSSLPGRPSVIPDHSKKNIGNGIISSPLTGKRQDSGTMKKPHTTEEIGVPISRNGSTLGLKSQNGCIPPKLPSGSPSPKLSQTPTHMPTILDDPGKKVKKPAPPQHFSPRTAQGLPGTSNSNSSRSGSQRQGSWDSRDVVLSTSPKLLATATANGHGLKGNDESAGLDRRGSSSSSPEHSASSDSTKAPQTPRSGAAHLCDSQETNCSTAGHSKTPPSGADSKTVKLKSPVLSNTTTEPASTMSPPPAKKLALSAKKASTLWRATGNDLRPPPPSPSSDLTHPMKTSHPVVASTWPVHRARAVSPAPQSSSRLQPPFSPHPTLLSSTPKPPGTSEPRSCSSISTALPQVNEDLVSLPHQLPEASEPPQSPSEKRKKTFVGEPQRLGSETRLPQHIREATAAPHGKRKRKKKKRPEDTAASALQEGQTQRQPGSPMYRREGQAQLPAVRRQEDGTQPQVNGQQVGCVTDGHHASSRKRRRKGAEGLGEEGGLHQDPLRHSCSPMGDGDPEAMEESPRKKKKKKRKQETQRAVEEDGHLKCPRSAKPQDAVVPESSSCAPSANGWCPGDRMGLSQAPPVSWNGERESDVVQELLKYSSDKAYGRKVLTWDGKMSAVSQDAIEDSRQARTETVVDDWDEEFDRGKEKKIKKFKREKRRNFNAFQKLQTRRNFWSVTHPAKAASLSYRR
Method in brief: as §1

USP38 = target: T2, USP38 (UniProt Q8NB14)
T2 sequence (whole entry): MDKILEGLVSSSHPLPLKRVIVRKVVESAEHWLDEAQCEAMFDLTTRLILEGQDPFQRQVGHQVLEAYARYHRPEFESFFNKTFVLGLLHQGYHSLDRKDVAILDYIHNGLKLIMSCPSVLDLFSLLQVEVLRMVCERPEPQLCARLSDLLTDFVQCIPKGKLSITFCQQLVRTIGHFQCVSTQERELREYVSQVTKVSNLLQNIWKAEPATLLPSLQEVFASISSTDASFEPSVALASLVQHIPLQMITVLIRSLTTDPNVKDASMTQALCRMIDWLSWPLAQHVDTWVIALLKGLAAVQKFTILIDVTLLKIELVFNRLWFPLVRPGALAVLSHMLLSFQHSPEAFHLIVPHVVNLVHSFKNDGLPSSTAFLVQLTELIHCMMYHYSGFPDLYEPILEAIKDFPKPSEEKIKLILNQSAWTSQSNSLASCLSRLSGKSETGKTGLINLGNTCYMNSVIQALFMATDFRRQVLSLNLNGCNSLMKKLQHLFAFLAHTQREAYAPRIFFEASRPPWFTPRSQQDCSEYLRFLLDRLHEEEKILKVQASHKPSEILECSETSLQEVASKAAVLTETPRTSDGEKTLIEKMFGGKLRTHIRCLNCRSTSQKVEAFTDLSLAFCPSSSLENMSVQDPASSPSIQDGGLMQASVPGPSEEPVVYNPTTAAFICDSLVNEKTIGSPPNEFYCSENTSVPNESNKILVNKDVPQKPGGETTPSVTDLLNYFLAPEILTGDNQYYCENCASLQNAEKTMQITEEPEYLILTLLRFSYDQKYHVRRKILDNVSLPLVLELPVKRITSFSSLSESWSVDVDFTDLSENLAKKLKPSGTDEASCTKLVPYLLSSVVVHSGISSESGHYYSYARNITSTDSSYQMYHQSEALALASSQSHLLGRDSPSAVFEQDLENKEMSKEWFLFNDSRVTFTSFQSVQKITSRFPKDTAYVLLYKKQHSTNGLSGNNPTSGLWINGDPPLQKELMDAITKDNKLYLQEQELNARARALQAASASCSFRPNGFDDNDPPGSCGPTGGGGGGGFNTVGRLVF
Method in brief: as §1

USP39 = target: T3, USP39 (UniProt Q53GS9)
T3 sequence (whole entry): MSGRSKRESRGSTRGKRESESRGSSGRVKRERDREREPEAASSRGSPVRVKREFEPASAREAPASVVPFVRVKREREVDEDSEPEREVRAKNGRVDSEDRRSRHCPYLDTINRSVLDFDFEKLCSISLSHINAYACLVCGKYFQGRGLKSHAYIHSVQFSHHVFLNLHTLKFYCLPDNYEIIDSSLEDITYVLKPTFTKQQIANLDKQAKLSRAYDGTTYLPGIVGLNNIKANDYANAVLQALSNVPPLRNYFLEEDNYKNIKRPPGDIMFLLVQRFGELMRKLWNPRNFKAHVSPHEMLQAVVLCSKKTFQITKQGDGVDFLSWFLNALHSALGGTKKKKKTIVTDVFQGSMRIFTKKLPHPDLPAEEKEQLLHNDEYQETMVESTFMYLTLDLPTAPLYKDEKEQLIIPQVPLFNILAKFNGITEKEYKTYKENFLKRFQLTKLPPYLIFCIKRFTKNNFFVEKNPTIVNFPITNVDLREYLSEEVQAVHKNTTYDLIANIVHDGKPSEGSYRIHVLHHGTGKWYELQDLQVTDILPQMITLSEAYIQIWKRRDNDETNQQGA
Method in brief: as §1

USP4 = target: T4, USP4 (UniProt Q13107)
T4 sequence (whole entry): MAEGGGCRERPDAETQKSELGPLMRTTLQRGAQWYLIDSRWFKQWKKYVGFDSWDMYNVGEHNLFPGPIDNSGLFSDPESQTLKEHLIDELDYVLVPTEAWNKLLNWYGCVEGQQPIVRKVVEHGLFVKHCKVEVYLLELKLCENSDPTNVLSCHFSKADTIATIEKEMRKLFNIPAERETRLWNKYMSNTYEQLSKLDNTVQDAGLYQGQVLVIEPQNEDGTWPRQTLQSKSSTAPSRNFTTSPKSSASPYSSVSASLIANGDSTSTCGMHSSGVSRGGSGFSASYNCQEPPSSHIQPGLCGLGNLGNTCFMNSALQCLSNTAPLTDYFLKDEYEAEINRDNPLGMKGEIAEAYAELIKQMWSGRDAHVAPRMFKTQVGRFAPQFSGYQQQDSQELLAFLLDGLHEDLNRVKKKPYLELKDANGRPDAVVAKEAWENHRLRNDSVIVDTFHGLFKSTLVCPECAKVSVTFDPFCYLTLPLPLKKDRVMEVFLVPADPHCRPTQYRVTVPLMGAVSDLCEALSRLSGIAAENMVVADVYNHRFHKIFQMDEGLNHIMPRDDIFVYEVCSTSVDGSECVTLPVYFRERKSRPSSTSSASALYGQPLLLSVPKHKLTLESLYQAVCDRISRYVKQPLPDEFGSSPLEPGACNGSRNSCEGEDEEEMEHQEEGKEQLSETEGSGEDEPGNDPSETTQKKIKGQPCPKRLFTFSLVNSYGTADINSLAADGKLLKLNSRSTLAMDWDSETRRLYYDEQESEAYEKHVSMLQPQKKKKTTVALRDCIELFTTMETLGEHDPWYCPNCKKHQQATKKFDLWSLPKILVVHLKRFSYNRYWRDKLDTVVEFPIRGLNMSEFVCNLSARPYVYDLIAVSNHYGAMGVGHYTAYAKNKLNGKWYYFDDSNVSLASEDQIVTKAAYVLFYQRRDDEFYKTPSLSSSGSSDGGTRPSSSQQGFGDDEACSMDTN
Method in brief: as §1

Measured: log2 ratio of Biotin-Ahx-Ub-VS probe labelling

Sequence of USP34 (Q70CQ2 whole entry, the tested form may be a part): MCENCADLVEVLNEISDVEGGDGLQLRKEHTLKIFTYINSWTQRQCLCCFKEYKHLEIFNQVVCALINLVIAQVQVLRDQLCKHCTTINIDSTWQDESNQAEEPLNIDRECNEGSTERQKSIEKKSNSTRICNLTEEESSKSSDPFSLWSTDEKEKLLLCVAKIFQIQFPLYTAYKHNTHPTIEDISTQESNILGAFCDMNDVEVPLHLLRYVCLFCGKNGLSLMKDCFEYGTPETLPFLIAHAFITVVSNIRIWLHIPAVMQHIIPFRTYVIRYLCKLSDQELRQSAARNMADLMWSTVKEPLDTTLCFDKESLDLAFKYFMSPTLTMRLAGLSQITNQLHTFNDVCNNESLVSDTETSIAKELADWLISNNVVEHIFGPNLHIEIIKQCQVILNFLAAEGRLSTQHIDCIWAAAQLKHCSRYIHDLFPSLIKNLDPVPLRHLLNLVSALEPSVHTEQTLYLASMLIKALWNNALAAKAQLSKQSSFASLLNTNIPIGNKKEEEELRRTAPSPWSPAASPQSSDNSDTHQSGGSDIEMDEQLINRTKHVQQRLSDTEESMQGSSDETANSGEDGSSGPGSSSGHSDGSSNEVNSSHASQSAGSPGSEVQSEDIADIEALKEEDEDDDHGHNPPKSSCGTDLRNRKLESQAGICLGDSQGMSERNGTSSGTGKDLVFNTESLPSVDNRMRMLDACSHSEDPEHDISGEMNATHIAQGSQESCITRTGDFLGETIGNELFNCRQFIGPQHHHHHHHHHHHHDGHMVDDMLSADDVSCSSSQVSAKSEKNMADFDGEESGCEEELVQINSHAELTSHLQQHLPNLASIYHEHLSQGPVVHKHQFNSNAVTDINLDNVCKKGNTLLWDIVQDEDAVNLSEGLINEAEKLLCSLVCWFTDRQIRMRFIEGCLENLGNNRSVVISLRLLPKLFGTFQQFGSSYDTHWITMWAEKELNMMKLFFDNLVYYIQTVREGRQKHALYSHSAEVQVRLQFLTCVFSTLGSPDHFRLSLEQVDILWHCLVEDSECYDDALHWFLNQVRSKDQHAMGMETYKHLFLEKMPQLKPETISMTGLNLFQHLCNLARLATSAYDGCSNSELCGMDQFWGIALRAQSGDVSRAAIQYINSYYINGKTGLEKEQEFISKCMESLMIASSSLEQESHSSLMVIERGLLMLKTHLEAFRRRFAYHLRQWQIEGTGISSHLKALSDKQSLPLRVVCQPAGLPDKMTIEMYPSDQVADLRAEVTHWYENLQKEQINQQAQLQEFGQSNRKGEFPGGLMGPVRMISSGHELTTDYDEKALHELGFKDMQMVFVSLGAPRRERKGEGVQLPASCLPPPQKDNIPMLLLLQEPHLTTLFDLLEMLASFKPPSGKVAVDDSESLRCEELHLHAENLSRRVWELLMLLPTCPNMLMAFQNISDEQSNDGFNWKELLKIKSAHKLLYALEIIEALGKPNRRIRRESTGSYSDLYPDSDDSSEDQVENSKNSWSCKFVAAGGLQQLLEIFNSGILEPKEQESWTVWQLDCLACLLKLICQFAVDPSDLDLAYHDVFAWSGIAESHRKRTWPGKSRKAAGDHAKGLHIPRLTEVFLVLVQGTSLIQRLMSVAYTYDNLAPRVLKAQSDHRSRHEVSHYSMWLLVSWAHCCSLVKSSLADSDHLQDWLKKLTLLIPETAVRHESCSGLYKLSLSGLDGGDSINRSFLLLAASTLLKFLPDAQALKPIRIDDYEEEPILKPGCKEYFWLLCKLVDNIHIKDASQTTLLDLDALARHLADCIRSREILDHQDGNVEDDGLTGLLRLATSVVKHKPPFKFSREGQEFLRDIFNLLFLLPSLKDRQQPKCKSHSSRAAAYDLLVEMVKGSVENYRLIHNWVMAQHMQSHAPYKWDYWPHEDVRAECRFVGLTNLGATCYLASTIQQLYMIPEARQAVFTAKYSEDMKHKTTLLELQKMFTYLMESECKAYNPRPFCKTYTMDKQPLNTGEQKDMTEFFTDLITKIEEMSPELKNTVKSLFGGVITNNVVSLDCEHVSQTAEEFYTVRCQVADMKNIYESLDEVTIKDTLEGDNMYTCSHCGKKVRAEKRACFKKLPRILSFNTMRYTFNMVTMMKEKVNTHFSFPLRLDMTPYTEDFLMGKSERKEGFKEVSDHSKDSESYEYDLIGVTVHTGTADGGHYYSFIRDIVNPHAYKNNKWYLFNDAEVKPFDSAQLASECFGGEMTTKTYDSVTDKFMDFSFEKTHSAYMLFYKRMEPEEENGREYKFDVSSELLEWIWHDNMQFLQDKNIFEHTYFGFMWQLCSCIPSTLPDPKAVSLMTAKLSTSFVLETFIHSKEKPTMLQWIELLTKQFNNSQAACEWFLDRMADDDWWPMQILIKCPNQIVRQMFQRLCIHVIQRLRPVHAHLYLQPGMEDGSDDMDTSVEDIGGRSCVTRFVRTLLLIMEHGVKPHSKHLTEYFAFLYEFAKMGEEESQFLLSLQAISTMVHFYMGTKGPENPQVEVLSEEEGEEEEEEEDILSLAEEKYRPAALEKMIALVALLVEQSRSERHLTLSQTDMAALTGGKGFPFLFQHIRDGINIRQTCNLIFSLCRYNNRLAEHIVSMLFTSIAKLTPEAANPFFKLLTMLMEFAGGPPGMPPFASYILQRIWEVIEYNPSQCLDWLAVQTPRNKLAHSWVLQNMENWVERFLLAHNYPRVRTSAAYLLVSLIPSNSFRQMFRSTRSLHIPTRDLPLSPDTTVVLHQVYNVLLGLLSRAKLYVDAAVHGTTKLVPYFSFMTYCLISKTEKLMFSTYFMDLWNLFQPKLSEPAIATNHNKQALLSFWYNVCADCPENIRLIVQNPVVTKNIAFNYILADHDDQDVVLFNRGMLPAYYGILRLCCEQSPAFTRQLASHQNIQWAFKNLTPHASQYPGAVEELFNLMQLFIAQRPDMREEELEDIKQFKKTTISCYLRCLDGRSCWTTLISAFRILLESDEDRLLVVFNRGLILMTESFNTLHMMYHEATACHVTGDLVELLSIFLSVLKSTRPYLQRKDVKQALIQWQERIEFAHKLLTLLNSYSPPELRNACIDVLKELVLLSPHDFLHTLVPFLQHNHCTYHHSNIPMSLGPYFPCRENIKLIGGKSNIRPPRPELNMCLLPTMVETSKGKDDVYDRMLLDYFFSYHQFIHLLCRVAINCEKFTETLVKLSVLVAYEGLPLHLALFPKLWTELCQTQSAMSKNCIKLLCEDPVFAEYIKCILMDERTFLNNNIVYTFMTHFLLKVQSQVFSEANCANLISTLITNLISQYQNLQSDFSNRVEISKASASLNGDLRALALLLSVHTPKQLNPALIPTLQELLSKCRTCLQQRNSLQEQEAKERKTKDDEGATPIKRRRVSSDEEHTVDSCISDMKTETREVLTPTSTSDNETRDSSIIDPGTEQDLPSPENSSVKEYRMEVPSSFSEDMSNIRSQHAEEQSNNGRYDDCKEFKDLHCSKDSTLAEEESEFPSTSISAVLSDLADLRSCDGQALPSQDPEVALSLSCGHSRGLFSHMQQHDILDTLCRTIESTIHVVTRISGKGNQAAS

O=C(CCl)NCCC1=CCCCC1
inactive: USP34 0.0934 | USP36 -0.119 | USP38 -0.0475 | USP39 0.131 | USP4 0.0999
